mTORC1 inh: Acumen qHTS Assay for Inhibitors of the mTORC1 Signaling Pathway in MEF (Tsc2-/-, p53-/-) Cells: Sytravon; Potency, µM (doses to about 38.3 µM), inactives show at the top dose activity change, negative = inhibition, most hits filed as inhibitors; 44,000 compounds, 0.78% hits; Tsc2-/- p53-/- MEF, phospho-rpS6 immunofluorescence/PI, 24 h; AID 493208, 2011;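 also: plate controls were DMSO for no effect and rapamycin for full effect; nearly all actives have a fitted effect of over 50% in size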
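Tsc2-/-, p53-/- MEFs (empty-vector stable line) in DMEM + 10% FBS were treated with compounds 24 h at 37 degree Celsius, fixed, and immunostained for phospho-rpS6 (Alexa-488) with propidium iodide counterstain. Laser-scanning cytometry gave % positive cells, normalized against 7.5 nM rapamycin and DMSO.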
SKOV3 invasion: Primary qHTS assay for Inhibitors of ovarian cancer metastasis using an organotypic tumor microenvironment (TME) model; SKOV3ip1-GFP adhesion/invasion on 3D omental model, fluorescence; Potency, µM (doses to about 45.8 µM), for inactives: at the top dose activity change, negative = inhibition, hits mostly inhibitors; AID 1963576, 2024; 46,000 compounds, 0.1% hits;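 also: plate controls were DMSO wells for no effect and tomatine positive control wells for full effect; nearly all actives have a fitted effect of over 65% in size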
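A 3D layer of primary human omental fibroblasts, mesothelial cells, fibronectin and collagen I, grown 48 hr, received SKOV3ip1-GFP cells in serum-free medium plus compounds at 0.36-46 umol/L. After 2 hr RT and 16 hr 37 C, fixed adherent GFP cells were counted; normalized to DMSO and tomatine.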
p53null 32C tox: qHTS Screen for Compounds that Selectively Target Cancer Cells with p53 Mutations: Cytotoxicity of p53 Null Cells at the Permissive Temperature. H1299-neo p53 null cells, ATP luminescence, 24 h, 32C. Potency, µM (series often up to 46.1 µM), inactives show at the top dose activity change, negative = cytotoxicity, usual class: cytotoxic. 55,000 compounds, 0.62% hits;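 also: 0% = DMSO only and -100% = full killing by 100 µM tamoxifen; nearly all actives have a fitted effect of over 55% in size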
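ATP-content luminescence in p53-null H1299-neo cells after 24 h compound exposure (up to 46 uM) at 32C permissive temperature; 0% and 100% killing set by DMSO and 100 uM tamoxifen; Hill-equation AC50.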
p53null 39C tox: qHTS Screen for Compounds that Selectively Target Cancer Cells with p53 Mutations: Cytotoxicity of p53 Null Cells at the Nonpermissive Temperature | H1299 p53-null (neo) cells, 39C, ATPlite viability, 24 h | Potency, µM (highest dose often 46.1 µM), for the others: at the highest dose activity, negative = cell killing, hits mostly cytotoxic | 55,000 compounds, 0.97% hits | AID 904, 2007;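 also: 0% = DMSO only and -100% = full killing by 100 µM tamoxifen; nearly all actives have a fitted effect of over 50% in size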
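H1299 lung cancer cells, p53-null (H1299-neo) or expressing p53 A138V (H1299-p53A138V), were plated overnight at 37C, then exposed to compounds at up to 46 uM for 24 hr at 39C. Viability was read by ATP-based luminescence.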
S16 F2sN tox: Cell viability qHTS assay in S16 Pmp22-F2sN cells | S16 Pmp22-F2sN Schwann cells viability, CellTiter-Glo, 24 h | 43,000 compounds, 0.48% hits | Potency, µM (highest dose often 57.5 µM), for inactives: at the highest dose activity change, negative = cytotoxicity, hits mostly cytotoxic | AID 1508642, 2021; also: nearly all actives have a fitted effect of over 65% in size
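Seed 500-1,000 S16 Pmp22-F2sN cells per well in phenol-red-free DMEM with 10% heat-inactivated FBS; pin-add 23 nL compound; incubate 24 h at 37C; add CellTiter-Glo, wait 15 min protected from light; read luminescence.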
PMP22 txn: Cell-based coincidence reporter assay to measure PMP22 gene transcription in S16 Pmp22-F2sN cells - Primary screen | Potency, µM (top dose mostly 57.5 µM), for the others: at the top dose activity change, negative = inhibition, actives largely listed as inhibitors | AID 1508649, 2021 | S16 Pmp22-F2sN Schwann cells (luciferase reporters placed in the Pmp22 gene), FLuc/NLuc coincidence luminescence, 24 h | 43,000 compounds, 2% hits; active = clear falling dose curves in both reporters; inconclusive = both reporters move, but less clearly or upward; inactive = either reporter flat; the % is the NLuc reporter signal
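Rat S16 Pmp22-F2sN cells, 500-1,000/well in phenol red-free DMEM + 10% FBS, compound-treated 24 h (37C, 5% CO2). Luminescence: FLuc read, Stop&Glo added, NLuc read.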
The depositor's hits bear a star. In the library only some 3% were active in any assay of this set; here they are far more common. Unless noted, calls follow the shape of the dose curve; as a rule, active = well fitted curve in the direction sought with a large enough effect; inconclusive = small, poorly fitted or top-dose-only effect, or another doubt; inactive = no such curve, though single readings can be large; an effect the other way counts as inactive or inconclusive. Unless noted, % is scaled to controls: 0 for no effect and ±100 for the full control effect; potency is read from the fitted curve at half-maximal effect.

For O=C(NCCc1ccccc1Cl)c1ccc2c(c1)nc1n2CCCCC1 the results were mTORC1 inh 0%, SKOV3 invasion inconclusive, p53null 32C tox 3.2µM*, p53null 39C tox 2.5µM*, S16 F2sN tox -2% and PMP22 txn 17%.
For NS(=O)(=O)c1ccc(NC2=CC(=O)c3ccccc3C2=O)cc1 the results were SKOV3 invasion -12%.
CCOC(=O)c1cccc(NC(=O)c2ccc3c(Cl)c4c(nc3c2)CCC4)c1 was read as mTORC1 inh inconclusive, SKOV3 invasion -4%, p53null 32C tox inconclusive, p53null 39C tox 0.4µM*, S16 F2sN tox 4% and PMP22 txn -13%.
For O=C1C(Cl)=C(NCCN2CCOCC2)C(=O)c2ncccc21 the results were SKOV3 invasion 5.9µM*.
`CC(=O)N(Cc1cccnc1)c1nc2ccc(F)cc2s1` gave mTORC1 inh 0%, SKOV3 invasion 1%, p53null 32C tox -7%, p53null 39C tox -17%, S16 F2sN tox -16% and PMP22 txn -16%.
Cc1cccc(C)c1OCCCn1c(CCNC(=O)C2CCCCC2)nc2ccccc21 was read as mTORC1 inh -1%, SKOV3 invasion 11%, p53null 32C tox -4%, p53null 39C tox 16µM*, S16 F2sN tox -24% and PMP22 txn inconclusive.
CCCCNC(=O)c1cnn2c(C)c(Cc3c(C)cc(C)cc3C)c(C)nc12 was read as mTORC1 inh 1%, SKOV3 invasion -2%, p53null 32C tox inconclusive, p53null 39C tox 22%, S16 F2sN tox -25% and PMP22 txn inconclusive.
Screening CCCCCc1nn2cc(-c3ccccc3)nc2s1 returned mTORC1 inh 2%, SKOV3 invasion inactive, p53null 32C tox 10µM*, p53null 39C tox 16µM*, S16 F2sN tox 11% and PMP22 txn -9%.
Screening COc1cc2c(N3CCN(C(=O)Nc4ccc(OC(C)C)cc4)CC3)ncnc2cc1OCCCN1CCCCC1 returned SKOV3 invasion -10%.
Screening O=C(Nc1ccc2nc(SCC(=O)N3CCOCC3)sc2c1)c1cccc(Cl)c1 returned mTORC1 inh -12%, SKOV3 invasion inactive, p53null 32C tox 32µM*, p53null 39C tox inconclusive, S16 F2sN tox 3% and PMP22 txn -8%.
`CN(C)CCOc1ccc(C(=C(CCCl)c2ccccc2)c2ccccc2)cc1` gave SKOV3 invasion 5%.
Screening Cc1ccc(Cl)cc1NC(=O)c1cnn2c(C(F)F)cc(-c3ccccc3)nc12 returned mTORC1 inh -29%, SKOV3 invasion 5%, p53null 32C tox -5%, p53null 39C tox -2%, S16 F2sN tox 15% and PMP22 txn -26%.
Screening CCCN(CCC)CCCNC(=O)c1cc2c(-c3ccc(Cl)cc3)nn(C)c2s1 returned mTORC1 inh 13µM*, SKOV3 invasion inconclusive, p53null 32C tox 3%, p53null 39C tox 16µM*, S16 F2sN tox inconclusive and PMP22 txn inconclusive.
`CCOC(=O)c1[nH]c2ccccc2c1NC(=O)c1ccccc1OC` gave mTORC1 inh 2%, SKOV3 invasion inconclusive, p53null 32C tox 7%, p53null 39C tox 16µM*, S16 F2sN tox inconclusive and PMP22 txn inconclusive.
`C[C@H](NC(=O)C(=O)Nc1ccccc1C(C)(C)C)C(=O)N[C@@H](CC(=O)O)C(=O)COc1c(F)c(F)cc(F)c1F` gave SKOV3 invasion 14%.
`CCc1ccc(-c2cn3nc(CC)sc3n2)cc1` gave mTORC1 inh inconclusive, SKOV3 invasion -22%, p53null 32C tox 13µM*, p53null 39C tox 10µM*, S16 F2sN tox 5% and PMP22 txn -25%.
O=c1cc(-c2ccccc2)nc2cc(-c3ccc(F)cc3)[nH]n12 was read as mTORC1 inh -25%, SKOV3 invasion -16%, p53null 32C tox inconclusive, p53null 39C tox inconclusive, S16 F2sN tox 25µM* and PMP22 txn -9%.
Screening COc1cc(Oc2ccnc3cc(OC)c(OC)cc23)ccc1NC(=O)NC(C)c1nccs1 (centres undefined) returned SKOV3 invasion -7%.
CC(C)N(CC[C@H](c1ccccc1)c1cc(CO)ccc1O)C(C)C was read as SKOV3 invasion 17%.
For COc1cc(CNc2ccc(O)cc2)cc(Br)c1OCc1ccccc1F the results were p53null 32C tox -23%.
Oc1ccc(NCc2ccccc2OCc2ccc(Cl)cc2)cc1 was read as mTORC1 inh inconclusive, SKOV3 invasion inactive, p53null 32C tox -26%, p53null 39C tox inconclusive, S16 F2sN tox 20µM* and PMP22 txn inconclusive.
Screening CCc1cccc(NC(=O)c2oc3ccc4c(c3c2C)C(=O)CC(C)(C)O4)c1 returned mTORC1 inh inconclusive, SKOV3 invasion 5%, p53null 32C tox 5µM*, p53null 39C tox 5µM*, S16 F2sN tox -5% and PMP22 txn inconclusive.
Screening CCC1(C)CC(=O)c2c(ccc3oc(C(=O)NCc4ccccc4)c(C)c23)O1 (centres undefined) returned mTORC1 inh inconclusive, SKOV3 invasion -7%, p53null 32C tox 9%, p53null 39C tox 12%, S16 F2sN tox inconclusive and PMP22 txn inconclusive.
